FBW7 activator – FBW7 E3 ligase activators, primary screen, biochemical, AlphaScreen, human | F-box/WD repeat-containing protein 7 (Homo sapiens), Q969H0 | AlphaScreen FBW7–phospho-cyclin E peptide binding, activator screen | normalized activity (activation), % at 26.1 µM | actives 0.13% (n = 650,000); in the data active = normalized activity above about 1.9%;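 note: purified mutant Fbw7 with reduced substrate affinity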
MITF primary – MITF inhibitors, primary screen, biochemical, AlphaScreen, human; inhibition, % at 2.6 µM; actives 0.91% (n = 650,000); Microphthalmia-associated transcription factor (Homo sapiens), O75030; AlphaScreen MITF homodimerization, bead proximity signal; in the data active = inhibition above about 50%;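 note: 0% = vehicle wells with protein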
Target sequence (O75030 whole entry, looked up): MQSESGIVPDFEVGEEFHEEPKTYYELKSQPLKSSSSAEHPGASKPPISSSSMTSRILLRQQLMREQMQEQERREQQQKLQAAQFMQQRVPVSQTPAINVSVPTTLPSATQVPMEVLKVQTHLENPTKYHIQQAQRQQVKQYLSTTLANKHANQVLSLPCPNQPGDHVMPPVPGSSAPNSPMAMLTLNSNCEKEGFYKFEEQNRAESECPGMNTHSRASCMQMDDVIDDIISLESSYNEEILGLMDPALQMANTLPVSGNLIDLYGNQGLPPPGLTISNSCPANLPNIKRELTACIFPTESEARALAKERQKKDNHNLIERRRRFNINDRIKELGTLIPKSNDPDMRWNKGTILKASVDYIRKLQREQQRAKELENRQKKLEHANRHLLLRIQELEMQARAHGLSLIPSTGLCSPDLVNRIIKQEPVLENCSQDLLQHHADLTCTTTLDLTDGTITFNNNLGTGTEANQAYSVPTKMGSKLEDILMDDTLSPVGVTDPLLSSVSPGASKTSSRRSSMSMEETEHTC
TEAD-YAP inh – TEAD-YAP interaction inhibition, primary screen, TEAD-YAP interaction inhibitor project, luminescence, HEK-TIYL cells | TEAD-Gal4/YAP UAS-luciferase luminescence | inhibition, % at 9.12 µM | actives 1.4% (n = 640,000); in the data active = inhibition above about 32%;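 note: 0% = median of test compound wells and 100% = reference inhibitor wells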
GPR151 activ – activators of human GPR151, primary screen, cell-based, PathHunter beta-arrestin, luminescence; PathHunter beta-arrestin GPR151 cells; actives 1% (n = 650,000); G-protein coupled receptor 151 (Homo sapiens), Q8TDV0; activation, % at 11.2 µM; in the data active = activation above about 4.9%;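 note: 0% = median of compound wells and 100% = cells with positive control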
GPR151 confirm – GPR151 activators, triplicate retest, confirmation, cell-based, PathHunter beta-arrestin, luminescence; shares compounds with GPR151 activ; GPR151 PathHunter beta-arrestin cells, 90 min; % of EA-reagent control over plate median; activation, % at 11.2 µM; 6,700 tested, under 10 active; AID 1508609, 2020;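 active = mean percent activation across replicates above the confirmation screen cutoff of 4.91%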
GPR119 counter – GPR119 activators in beta-arrestin cells, counter-screen for GPR151 activator project, cell-based, PathHunter beta-arrestin, luminescence, triplicate; activation, % at 11.2 µM; shares compounds with GPR151 activ; actives 0.3% (n = 6,700); 90 min; 0 = compound-well median, 100 = enzyme-acceptor control;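 active = mean percent activation in the counterscreen above 29.09%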;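 note: counterscreen on off-target GPR119 to flag nonselective hits from the GPR151 activator screen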
* = called active by the depositor. Most compounds without a hit are left out; they make up all but 3.5% or so of the library.

How did Cc1nc(-c2ccc3cnc(Nc4ccc(-n5cnc(N6CCOCC6)n5)cc4)nc3c2)n[nH]1 do in these assays?
FBW7 activator: 0.6; MITF primary: 42.2; TEAD-YAP inh: 28.6; GPR151 activ: -0.4

Results for CCOC(=O)c1c(NC(=O)c2ccc([N+](=O)[O-])cc2)sc(C(=O)OC)c1C ?
FBW7 activator: 0.0; MITF primary: -2.4; TEAD-YAP inh: 5.8; GPR151 activ: 5.3*; GPR151 confirm: -0.1; GPR119 counter: -11.4

Results for COc1ccccc1-c1c(C)nn2c(N3CCCCC3)cc(C)nc12 ?
FBW7 activator: -0.2; MITF primary: -1.6; TEAD-YAP inh: -7.1; GPR151 activ: 1.9

What do the screens show for `N/C(=N\OC(=O)c1ccc(F)cc1)c1ccc(Cl)cc1`?
FBW7 activator: 0.0; MITF primary: 1.2; TEAD-YAP inh: -15.8; GPR151 activ: -0.4

How did Cc1cccc(-c2nc3ccccc3c(=O)n2NC(=O)c2cccc(Cl)c2)c1 do in these assays?
FBW7 activator: 0.4; MITF primary: -5.3; TEAD-YAP inh: 8.9; GPR151 activ: -1.2

How did Nc1nc(Nc2ccc(Oc3ccccc3)cc2)cc(-c2csc3ccccc23)n1 do in these assays?
FBW7 activator: 0.0; MITF primary: 5.2; TEAD-YAP inh: 52.0*; GPR151 activ: 6.7*; GPR151 confirm: 0.1; GPR119 counter: 1.6

Results for CC(=O)N1CCSc2cc(S(=O)(=O)NC3CCCCC3)ccc21 ?
FBW7 activator: 0.2; MITF primary: -16.0; TEAD-YAP inh: 14.1; GPR151 activ: 6.1*; GPR151 confirm: 0.9; GPR119 counter: 2.0

How did Cc1cccc(NC(=O)NCc2noc3ccccc23)n1 do in these assays?
FBW7 activator: 0.0; MITF primary: -7.0; TEAD-YAP inh: 0.9; GPR151 activ: 5.6*; GPR151 confirm: 0.2; GPR119 counter: -2.5

Results for COC(CNC(=O)c1ccc2c(c1)N=C(C)c1ccccc1S2)OC ?
FBW7 activator: 0.2; MITF primary: 13.5; TEAD-YAP inh: 10.3; GPR151 activ: 0.2

What do the screens show for `COCCN1CC(CNC(=O)c2cc(COc3ccc(F)cc3Cl)on2)CC1=O` (centres undefined)?
FBW7 activator: 0.0; MITF primary: 6.7; TEAD-YAP inh: 1.8; GPR151 activ: 9.8*; GPR151 confirm: -1.2; GPR119 counter: -9.5

What do the screens show for `CCC1CCCCN1C(=O)COC(=O)/C(C#N)=C/c1ccc2c(c1)OCO2` (centres undefined)?
FBW7 activator: 0.6; MITF primary: 14.1; TEAD-YAP inh: -1.7; GPR151 activ: -0.3

Results for COc1ccc(NC(=O)CCS(=O)(=O)c2ccc3c(c2)SCC(=O)N3)cc1Cl ?
FBW7 activator: -0.1; MITF primary: 2.6; TEAD-YAP inh: -1.2; GPR151 activ: 5.2*; GPR151 confirm: 0.6; GPR119 counter: 5.8

How did COc1ccc(-n2ncc3c(N4CCN(c5ccccc5)CC4)ncnc32)cc1 do in these assays?
FBW7 activator: 0.0; MITF primary: -9.4; TEAD-YAP inh: -1.1; GPR151 activ: -0.7

How did OC(COc1c(F)cc(Br)cc1F)CN1CCN(c2ccccc2F)CC1 (centres undefined) do in these assays?
FBW7 activator: -0.2; MITF primary: -7.9; TEAD-YAP inh: 8.1; GPR151 activ: 0.9

What do the screens show for `Cc1nc(-c2ccccc2)sc1C(=O)N1CCN(c2ccc(-c3ccncc3)nn2)CC1`?
FBW7 activator: -0.5; MITF primary: -11.5; TEAD-YAP inh: 6.0; GPR151 activ: -0.7

What do the screens show for `Cc1c(C(=O)Nc2ccc3oc(-c4ccncc4)nc3c2)cccc1[N+](=O)[O-]`?
FBW7 activator: 0.2; MITF primary: 10.7; TEAD-YAP inh: 0.7; GPR151 activ: -1.6

What do the screens show for `Cc1cc(C(=O)Nc2ccc(F)cc2F)no1`?
FBW7 activator: 1.0; MITF primary: 8.2; TEAD-YAP inh: -27.2; GPR151 activ: 6.5*; GPR151 confirm: 0.4; GPR119 counter: -3.1

What do the screens show for `COC(=O)c1ccccc1NC(=O)Nc1nnc(N2CC(C)CC(C)C2)s1` (centres undefined)?
FBW7 activator: 0.2; MITF primary: 10.6; TEAD-YAP inh: 3.2; GPR151 activ: 6.6*; GPR151 confirm: -0.5; GPR119 counter: -6.9

How did CCOC(=O)CSc1nc2c(sc(=S)n2Cc2ccccc2)c(=O)n1Cc1ccccc1 do in these assays?
FBW7 activator: 0.1; MITF primary: -9.6; TEAD-YAP inh: -13.7; GPR151 activ: 6.0*; GPR151 confirm: 0.2; GPR119 counter: -3.9

Results for COc1ccc(NC(=O)c2ccc(N3C(=O)c4ccc(C(=O)Nc5ccc(OC)cc5)cc4C3=O)cc2)cc1 ?
FBW7 activator: -0.1; MITF primary: -9.3; TEAD-YAP inh: 9.6; GPR151 activ: 0.0

Results for O=C1[C@@H]2CCCN2C(=O)[C@H]2CN(Cc3cnn(-c4ccccc4Cl)c3)CCN12 ?
FBW7 activator: -0.1; MITF primary: 2.5; TEAD-YAP inh: -2.1; GPR151 activ: 0.2

What do the screens show for `O=C(N/N=C/c1ccccc1O)c1cc(-c2ccc(Br)cc2)n[nH]1`?
FBW7 activator: -0.1; MITF primary: 16.1; TEAD-YAP inh: 2.2; GPR151 activ: 5.5*; GPR151 confirm: 0.8; GPR119 counter: -4.8

Results for CSc1ccc(/C=c2\sc3nc4ccccc4n3c2=O)cc1 ?
FBW7 activator: -0.1; MITF primary: -4.5; TEAD-YAP inh: 30.5; GPR151 activ: -0.1

How did CN(C)C1(CNC(=O)c2ccc3c(=O)[nH]c(CN4CCOCC4)nc3c2)CCCCC1 do in these assays?
FBW7 activator: -0.1; MITF primary: 0.7; TEAD-YAP inh: -3.9; GPR151 activ: -1.5

What do the screens show for `Cc1cc(N(CC(=O)N2CCCC2)S(C)(=O)=O)ccc1Br`?
FBW7 activator: -0.1; MITF primary: -5.8; TEAD-YAP inh: 10.9; GPR151 activ: -0.9

How did Cn1c(=O)c2c(nc3n(CCc4ccccc4)c(-c4ccc(Br)cc4)cn23)n(C)c1=O do in these assays?
FBW7 activator: 0.1; MITF primary: 16.2; TEAD-YAP inh: 17.6; GPR151 activ: 5.6*; GPR151 confirm: -0.3; GPR119 counter: 1.3

What do the screens show for `Cc1cc(C)nc(Nc2n[nH]c(COc3ccccc3)n2)n1`?
FBW7 activator: 0.1; MITF primary: 5.7; TEAD-YAP inh: -14.1; GPR151 activ: 5.7*; GPR151 confirm: -1.0; GPR119 counter: -2.3

How did CC(C)NC(=O)CN(c1cccc2ccccc12)S(C)(=O)=O do in these assays?
FBW7 activator: 0.2; MITF primary: -15.6; TEAD-YAP inh: 2.7; GPR151 activ: 8.4*; GPR151 confirm: -0.1; GPR119 counter: -1.9

Results for O=C1C2=C(C(c3ccc(Cl)cc3)=NCCN2)C(c2ccccc2)N1c1ccccc1 (centres undefined) ?
FBW7 activator: 0.1; MITF primary: 12.8; TEAD-YAP inh: -0.9; GPR151 activ: 0.0

How did COc1cc(/C=C(\C#N)c2nn(-c3ccccc3)c(N)c2C#N)ccc1OCc1c(F)cccc1Cl do in these assays?
FBW7 activator: 0.1; MITF primary: 1.7; TEAD-YAP inh: 0.8; GPR151 activ: -0.6

Screening results from PubChem.
